# Key:
# Experiment in all cases: DAPPL (digital affinity profiling via proximity ligation, sequencing); 10 mM Tris-HCl pH 7.5, 50 mM NaCl, 1 mM DTT, 4% glycerol, room temperature, 30 min; GST-TFs on glutathione beads, 16-mer random dsDNA library, 0.1% formaldehyde crosslink after washing; high values mean tight binding
# FEV = molecular target: T1, FEV (Homo sapiens, UniProt Q99581 1-238); conditions: protein: recombinant; tags: N-terminal GST; dsDNA, one strand shown
# T1 sequence: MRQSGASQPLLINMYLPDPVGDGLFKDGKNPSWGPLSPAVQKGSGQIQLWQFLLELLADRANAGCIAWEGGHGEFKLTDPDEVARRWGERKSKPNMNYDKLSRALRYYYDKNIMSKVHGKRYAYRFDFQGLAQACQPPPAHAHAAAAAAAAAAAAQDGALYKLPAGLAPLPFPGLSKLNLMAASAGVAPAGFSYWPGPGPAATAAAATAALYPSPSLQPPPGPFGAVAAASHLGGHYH
# In short: (§1)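 Yeast served to express human transcription factors as GST fusions, which were then captured on glutathione beads and labelled with DNA barcodes. Pooled with a tag-only sample, they were incubated with 200 nmole of a 16-mer random double-stranded DNA library for 30 min at room temperature in Tris/NaCl/DTT/glycerol buffer, washed, crosslinked with 0.1% formaldehyde, ligated by proximity, amplified by PCR and sequenced. Dividing each hexamer's read frequency for a factor by its frequency for the tag-only sample gives the binding signal.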
# ETV5 = ETV5 (Homo sapiens, UniProt P41161 1-510); conditions: protein: recombinant; tags: N-terminal GST; dsDNA, one strand shown
# In short: as §1
# HSF1 = HSF1 (Homo sapiens, UniProt Q00613 1-529); conditions: protein: recombinant; tags: N-terminal GST; chain copies: 3; dsDNA, one strand shown
# In short: as §1
# SPIC = molecular target: T2, SPIC (Homo sapiens, UniProt Q8N5J4 1-248); conditions: protein: recombinant; tags: N-terminal GST; dsDNA, one strand shown
# T2 sequence: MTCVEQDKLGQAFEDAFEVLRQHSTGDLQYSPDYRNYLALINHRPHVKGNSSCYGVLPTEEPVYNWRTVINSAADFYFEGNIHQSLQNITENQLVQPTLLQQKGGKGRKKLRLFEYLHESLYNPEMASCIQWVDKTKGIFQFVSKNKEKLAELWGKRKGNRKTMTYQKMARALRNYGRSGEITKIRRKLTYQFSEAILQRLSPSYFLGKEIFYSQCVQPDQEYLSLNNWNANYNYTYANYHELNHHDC
# In short: as §1
# ELF4 = ELF4 (Homo sapiens, UniProt Q99607 1-663); conditions: protein: recombinant; tags: N-terminal GST; dsDNA, one strand shown
# In short: as §1
# ELK4 = molecular target: T3, ELK4 (Homo sapiens, UniProt P28324-2 1-405); conditions: protein: recombinant; tags: N-terminal GST; dsDNA, one strand shown
# T3 sequence: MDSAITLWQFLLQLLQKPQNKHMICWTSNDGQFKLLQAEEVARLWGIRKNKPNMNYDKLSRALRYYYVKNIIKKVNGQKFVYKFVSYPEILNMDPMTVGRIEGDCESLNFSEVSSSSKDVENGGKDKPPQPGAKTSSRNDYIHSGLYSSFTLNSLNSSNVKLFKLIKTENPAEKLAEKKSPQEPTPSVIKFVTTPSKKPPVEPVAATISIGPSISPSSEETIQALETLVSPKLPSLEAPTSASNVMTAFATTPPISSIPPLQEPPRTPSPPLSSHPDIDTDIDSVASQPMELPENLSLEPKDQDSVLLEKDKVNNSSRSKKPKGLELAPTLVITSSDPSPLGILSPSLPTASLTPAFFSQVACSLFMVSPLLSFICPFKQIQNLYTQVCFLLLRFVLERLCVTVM
# In short: as §1
# ETV2 = molecular target: T4, ETV2 (Homo sapiens, UniProt O00321 1-342); conditions: protein: recombinant; tags: N-terminal GST; dsDNA, one strand shown
# T4 sequence: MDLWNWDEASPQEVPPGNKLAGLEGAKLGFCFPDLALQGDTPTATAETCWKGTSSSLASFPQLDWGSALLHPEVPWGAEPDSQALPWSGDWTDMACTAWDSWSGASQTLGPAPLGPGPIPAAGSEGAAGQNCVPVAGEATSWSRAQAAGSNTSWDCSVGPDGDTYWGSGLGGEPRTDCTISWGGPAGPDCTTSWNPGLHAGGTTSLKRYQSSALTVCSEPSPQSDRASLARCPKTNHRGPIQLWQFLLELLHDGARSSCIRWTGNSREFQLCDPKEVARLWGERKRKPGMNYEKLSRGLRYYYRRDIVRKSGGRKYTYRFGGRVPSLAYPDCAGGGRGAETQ
# In short: as §1
# ELF3 = molecular target: T5, ELF3 (Homo sapiens, UniProt P78545 1-371); conditions: protein: recombinant; tags: N-terminal GST; dsDNA, one strand shown
# T5 sequence: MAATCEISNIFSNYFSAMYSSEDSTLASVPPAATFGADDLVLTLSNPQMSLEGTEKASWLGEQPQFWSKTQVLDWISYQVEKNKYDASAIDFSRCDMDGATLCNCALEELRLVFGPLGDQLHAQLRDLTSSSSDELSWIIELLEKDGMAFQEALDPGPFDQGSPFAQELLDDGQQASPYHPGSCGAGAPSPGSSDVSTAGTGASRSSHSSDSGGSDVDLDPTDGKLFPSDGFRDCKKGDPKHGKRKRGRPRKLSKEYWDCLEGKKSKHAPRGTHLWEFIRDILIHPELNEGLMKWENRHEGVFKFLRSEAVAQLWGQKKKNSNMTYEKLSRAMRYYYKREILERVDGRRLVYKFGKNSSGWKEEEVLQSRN
# In short: as §1
# ETV1 = ETV1 (Homo sapiens, UniProt P50549 1-477); conditions: protein: recombinant; tags: N-terminal GST; dsDNA, one strand shown
# In short: as §1
# ERF = molecular target: T6, ERF (Homo sapiens, UniProt P50548 1-548); conditions: protein: recombinant; tags: N-terminal GST; dsDNA, one strand shown
# T6 sequence: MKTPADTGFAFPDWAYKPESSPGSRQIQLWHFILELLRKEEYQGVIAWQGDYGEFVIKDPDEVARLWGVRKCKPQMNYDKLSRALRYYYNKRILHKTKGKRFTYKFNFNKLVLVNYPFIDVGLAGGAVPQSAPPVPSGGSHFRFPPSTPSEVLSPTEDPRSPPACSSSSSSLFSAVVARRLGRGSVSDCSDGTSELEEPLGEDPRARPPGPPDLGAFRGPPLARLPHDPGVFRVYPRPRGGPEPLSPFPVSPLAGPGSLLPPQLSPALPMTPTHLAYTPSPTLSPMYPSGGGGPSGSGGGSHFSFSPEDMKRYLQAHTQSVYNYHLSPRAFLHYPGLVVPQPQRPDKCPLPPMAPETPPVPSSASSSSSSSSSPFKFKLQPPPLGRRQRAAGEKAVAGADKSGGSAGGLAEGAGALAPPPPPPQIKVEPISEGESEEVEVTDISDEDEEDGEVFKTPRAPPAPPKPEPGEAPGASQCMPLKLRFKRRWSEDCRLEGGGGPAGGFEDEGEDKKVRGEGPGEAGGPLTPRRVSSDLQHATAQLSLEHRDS
# In short: as §1
# ETV3L = molecular target: T7, ETV3L (Homo sapiens, UniProt Q6ZN32 1-361); conditions: protein: recombinant; tags: N-terminal GST; dsDNA, one strand shown
# T7 sequence: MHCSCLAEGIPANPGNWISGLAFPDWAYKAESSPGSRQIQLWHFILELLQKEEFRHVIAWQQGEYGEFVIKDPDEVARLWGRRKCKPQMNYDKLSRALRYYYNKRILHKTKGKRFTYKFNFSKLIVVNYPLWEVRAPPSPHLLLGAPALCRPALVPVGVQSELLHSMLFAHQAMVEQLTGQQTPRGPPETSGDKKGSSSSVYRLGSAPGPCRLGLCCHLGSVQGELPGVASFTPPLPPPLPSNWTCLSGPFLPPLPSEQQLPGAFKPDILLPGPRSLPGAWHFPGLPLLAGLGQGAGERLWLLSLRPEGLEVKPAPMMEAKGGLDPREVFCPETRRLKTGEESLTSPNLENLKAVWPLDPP
# In short: as §1
# ETS2 = molecular target: T8, ETS2 (Homo sapiens, UniProt P15036 1-469); conditions: protein: recombinant; tags: N-terminal GST; dsDNA, one strand shown
# T8 sequence: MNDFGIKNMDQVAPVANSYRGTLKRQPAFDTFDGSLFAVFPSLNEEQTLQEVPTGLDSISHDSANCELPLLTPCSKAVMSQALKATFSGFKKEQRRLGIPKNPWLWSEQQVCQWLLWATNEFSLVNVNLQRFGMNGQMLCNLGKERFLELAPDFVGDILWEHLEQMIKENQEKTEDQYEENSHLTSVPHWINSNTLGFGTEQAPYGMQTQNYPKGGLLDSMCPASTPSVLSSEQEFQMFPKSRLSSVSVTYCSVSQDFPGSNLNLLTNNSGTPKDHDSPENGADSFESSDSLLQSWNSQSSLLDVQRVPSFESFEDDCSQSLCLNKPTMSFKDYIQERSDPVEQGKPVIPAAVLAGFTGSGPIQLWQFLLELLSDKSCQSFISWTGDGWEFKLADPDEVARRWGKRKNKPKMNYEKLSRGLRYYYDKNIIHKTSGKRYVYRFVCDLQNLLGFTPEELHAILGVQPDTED
# In short: as §1
# SPDEF = molecular target: T9, SPDEF (Homo sapiens, UniProt O95238 1-335); conditions: protein: recombinant; tags: N-terminal GST; dsDNA, one strand shown
# T9 sequence: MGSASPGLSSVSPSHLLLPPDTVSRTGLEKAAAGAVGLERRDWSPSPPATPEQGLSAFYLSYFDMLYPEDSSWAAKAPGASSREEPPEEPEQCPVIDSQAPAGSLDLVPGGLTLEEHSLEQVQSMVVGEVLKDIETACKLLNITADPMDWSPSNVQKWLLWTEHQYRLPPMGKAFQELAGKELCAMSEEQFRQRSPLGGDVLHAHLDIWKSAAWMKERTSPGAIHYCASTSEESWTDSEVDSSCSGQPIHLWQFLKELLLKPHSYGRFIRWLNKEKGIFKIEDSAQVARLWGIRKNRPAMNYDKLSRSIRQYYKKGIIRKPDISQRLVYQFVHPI
# In short: as §1
# ETV7 = molecular target: T10, ETV7 (Homo sapiens, UniProt Q9Y603 1-341); conditions: protein: recombinant; tags: N-terminal GST; dsDNA, one strand shown
# T10 sequence: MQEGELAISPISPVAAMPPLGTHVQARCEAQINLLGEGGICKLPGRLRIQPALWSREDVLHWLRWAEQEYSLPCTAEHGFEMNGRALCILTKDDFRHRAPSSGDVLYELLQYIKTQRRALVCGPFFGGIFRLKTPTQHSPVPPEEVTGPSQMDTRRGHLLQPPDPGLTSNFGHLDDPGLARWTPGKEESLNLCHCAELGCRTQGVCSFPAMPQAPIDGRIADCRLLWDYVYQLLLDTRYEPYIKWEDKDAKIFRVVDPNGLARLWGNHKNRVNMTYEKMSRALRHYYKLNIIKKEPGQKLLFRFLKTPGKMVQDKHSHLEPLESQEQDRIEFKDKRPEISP
# In short: as §1
# ELF5 = molecular target: T11, ELF5 (Homo sapiens, UniProt Q9UKW6-2 1-255); conditions: protein: recombinant; tags: N-terminal GST; dsDNA, one strand shown
# T11 sequence: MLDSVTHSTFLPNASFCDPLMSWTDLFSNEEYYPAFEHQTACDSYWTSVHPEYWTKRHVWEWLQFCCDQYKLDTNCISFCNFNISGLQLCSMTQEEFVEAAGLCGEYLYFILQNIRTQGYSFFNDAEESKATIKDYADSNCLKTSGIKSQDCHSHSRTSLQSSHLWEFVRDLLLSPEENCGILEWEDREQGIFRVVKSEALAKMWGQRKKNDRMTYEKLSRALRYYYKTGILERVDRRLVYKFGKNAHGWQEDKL
# In short: as §1
# ETV3 = molecular target: T12, ETV3 (Homo sapiens, UniProt P41162-2 1-143); conditions: protein: recombinant; tags: N-terminal GST; dsDNA, one strand shown
# T12 sequence: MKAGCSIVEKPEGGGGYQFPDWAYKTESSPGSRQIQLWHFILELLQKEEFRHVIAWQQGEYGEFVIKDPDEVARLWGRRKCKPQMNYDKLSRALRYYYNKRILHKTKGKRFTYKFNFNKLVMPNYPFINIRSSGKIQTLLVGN
# In short: as §1
# ETV6 = ETV6 (Homo sapiens, UniProt P41212 1-452); conditions: protein: recombinant; tags: N-terminal GST; dsDNA, one strand shown
# In short: as §1
# ELF4, sequence (Q99607 whole entry): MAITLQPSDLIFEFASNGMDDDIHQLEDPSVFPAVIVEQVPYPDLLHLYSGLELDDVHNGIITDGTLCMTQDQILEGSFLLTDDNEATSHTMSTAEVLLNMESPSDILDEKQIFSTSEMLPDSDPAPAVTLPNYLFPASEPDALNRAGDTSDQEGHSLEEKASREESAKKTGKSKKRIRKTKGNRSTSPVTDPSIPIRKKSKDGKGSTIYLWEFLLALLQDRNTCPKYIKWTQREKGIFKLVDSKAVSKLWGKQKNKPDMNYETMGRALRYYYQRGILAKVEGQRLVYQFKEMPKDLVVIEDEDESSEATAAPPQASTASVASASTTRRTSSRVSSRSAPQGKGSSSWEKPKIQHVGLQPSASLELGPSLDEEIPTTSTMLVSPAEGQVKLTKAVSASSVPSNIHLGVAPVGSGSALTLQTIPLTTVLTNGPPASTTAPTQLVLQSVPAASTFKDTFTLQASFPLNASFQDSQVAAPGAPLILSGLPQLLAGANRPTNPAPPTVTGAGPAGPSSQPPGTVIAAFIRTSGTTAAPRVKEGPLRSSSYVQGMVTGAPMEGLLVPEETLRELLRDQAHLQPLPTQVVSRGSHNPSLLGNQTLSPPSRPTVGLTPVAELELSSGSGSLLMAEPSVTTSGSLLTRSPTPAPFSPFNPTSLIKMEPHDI
# ETV6, sequence (P41212 whole entry): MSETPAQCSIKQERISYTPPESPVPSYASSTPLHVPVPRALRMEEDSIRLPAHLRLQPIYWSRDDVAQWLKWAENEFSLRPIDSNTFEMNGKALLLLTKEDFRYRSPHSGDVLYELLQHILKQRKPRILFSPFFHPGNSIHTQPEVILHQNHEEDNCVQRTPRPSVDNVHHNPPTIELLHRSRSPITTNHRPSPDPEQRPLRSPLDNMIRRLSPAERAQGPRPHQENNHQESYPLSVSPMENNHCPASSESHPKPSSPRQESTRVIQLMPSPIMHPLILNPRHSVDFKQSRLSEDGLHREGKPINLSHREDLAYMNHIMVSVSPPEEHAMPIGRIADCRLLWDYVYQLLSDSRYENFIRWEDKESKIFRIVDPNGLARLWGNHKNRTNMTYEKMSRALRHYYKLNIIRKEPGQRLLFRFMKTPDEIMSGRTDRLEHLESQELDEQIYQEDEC
# ETV5, sequence (P41161 whole entry): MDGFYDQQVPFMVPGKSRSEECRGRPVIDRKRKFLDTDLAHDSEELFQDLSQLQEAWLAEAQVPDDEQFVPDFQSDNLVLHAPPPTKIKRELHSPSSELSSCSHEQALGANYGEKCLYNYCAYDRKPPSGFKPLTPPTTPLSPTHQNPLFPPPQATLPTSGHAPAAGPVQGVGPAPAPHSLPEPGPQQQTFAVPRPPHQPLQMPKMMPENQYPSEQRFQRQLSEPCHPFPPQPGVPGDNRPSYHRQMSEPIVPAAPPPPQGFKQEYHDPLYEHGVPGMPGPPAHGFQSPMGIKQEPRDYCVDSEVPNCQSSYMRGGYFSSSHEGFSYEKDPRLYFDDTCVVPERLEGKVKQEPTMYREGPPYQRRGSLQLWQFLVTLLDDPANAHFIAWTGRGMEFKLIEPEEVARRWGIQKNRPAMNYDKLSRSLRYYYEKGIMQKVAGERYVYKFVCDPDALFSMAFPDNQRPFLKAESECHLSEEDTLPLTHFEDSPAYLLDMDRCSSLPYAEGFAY
# HSF1, sequence (Q00613 whole entry): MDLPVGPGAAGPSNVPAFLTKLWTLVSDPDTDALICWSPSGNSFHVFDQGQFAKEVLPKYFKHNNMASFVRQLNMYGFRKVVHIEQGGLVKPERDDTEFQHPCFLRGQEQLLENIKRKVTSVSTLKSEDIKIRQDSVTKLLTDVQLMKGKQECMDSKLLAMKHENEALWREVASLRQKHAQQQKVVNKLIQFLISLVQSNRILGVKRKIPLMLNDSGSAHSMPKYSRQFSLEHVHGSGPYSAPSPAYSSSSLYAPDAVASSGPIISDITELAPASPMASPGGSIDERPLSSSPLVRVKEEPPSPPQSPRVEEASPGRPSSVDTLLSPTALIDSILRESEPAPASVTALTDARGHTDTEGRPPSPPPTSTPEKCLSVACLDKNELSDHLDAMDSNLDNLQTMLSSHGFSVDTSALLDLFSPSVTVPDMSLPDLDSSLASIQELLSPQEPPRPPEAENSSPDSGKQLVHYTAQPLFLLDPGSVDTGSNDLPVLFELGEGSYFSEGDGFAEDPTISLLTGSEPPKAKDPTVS
# ETV1, sequence (P50549 whole entry): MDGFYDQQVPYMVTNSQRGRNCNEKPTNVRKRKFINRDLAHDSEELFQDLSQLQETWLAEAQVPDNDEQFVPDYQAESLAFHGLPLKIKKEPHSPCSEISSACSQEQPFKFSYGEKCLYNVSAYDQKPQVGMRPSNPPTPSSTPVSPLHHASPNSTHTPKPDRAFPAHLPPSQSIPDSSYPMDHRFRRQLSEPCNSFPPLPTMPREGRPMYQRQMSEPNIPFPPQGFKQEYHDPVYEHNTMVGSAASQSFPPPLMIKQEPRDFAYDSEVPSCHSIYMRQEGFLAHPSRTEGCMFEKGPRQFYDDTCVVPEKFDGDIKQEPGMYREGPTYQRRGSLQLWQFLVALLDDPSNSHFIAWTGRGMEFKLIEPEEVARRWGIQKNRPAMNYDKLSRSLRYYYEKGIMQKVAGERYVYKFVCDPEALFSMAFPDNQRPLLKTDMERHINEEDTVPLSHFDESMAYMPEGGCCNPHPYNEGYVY
sequence,measurement,setting,value
TGGTAC,binding signal,FEV,"1.07 fold enrichment (6-mer frequency, TF over GST control)"
same,binding signal,ETV5,"1.2 fold enrichment (6-mer frequency, TF over GST control)"
same,binding signal,HSF1,"1.04 fold enrichment (6-mer frequency, TF over GST control)"
same,binding signal,SPIC,"1.14 fold enrichment (6-mer frequency, TF over GST control)"
same,binding signal,ELF4,"1.08 fold enrichment (6-mer frequency, TF over GST control)"
same,binding signal,ELK4,"1.11 fold enrichment (6-mer frequency, TF over GST control)"
same,binding signal,ETV2,"1.15 fold enrichment (6-mer frequency, TF over GST control)"
same,binding signal,ELF3,"1.07 fold enrichment (6-mer frequency, TF over GST control)"
same,binding signal,ETV1,"1.19 fold enrichment (6-mer frequency, TF over GST control)"
same,binding signal,ERF,"1.11 fold enrichment (6-mer frequency, TF over GST control)"
same,binding signal,ETV3L,"1.21 fold enrichment (6-mer frequency, TF over GST control)"
same,binding signal,ETS2,"1.19 fold enrichment (6-mer frequency, TF over GST control)"
same,binding signal,SPDEF,"1.11 fold enrichment (6-mer frequency, TF over GST control)"
same,binding signal,ETV7,"1.14 fold enrichment (6-mer frequency, TF over GST control)"
same,binding signal,ELF5,"1.14 fold enrichment (6-mer frequency, TF over GST control)"
same,binding signal,ETV3,"1.14 fold enrichment (6-mer frequency, TF over GST control)"
same,binding signal,ETV6,"1.14 fold enrichment (6-mer frequency, TF over GST control)"

# Source: article PMC7862700, “An all-to-all approach to the identification of sequence-specific readers for epigenetic DNA modifications on cytosine”
